Source: PubChem BioAssay (NCATS)
Inconclusive results are not listed. Calls of active or inactive are those of the source. Unless noted, calls follow the shape of the dose curve; as a rule, active = well fitted curve in the direction sought with a large enough effect; inconclusive = small, poorly fitted or top-dose-only effect, or another doubt; inactive = no such curve, though single readings can be large; an effect the other way counts as inactive or inconclusive.

Experiments:
[1] = AP1 Signaling Pathway (AID 357; active = well fitted curve in either direction with a large enough effect, not every such curve was filed as active; also: % is scaled to controls: 0 for no effect and ±100 for the full control effect); settings: ME-180 AP-1-bla reporter, EGF-induced, beta-lactamase ratio, 5 h; at 7.69 µM (top of the series) unless noted
Summary of the method: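 AP-1-bla ME-180 cells with beta-lactamase reporter under AP-1 response element, stimulated with EC50 EGF; compounds titrated, 5 hours at 37 degrees Celsius. CCF4 read at 460/530 nm ratio; positive and negative modulators judged by AC50.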

[2] = molecular target: Cytochrome P450 1A2 (Homo sapiens) (UniProt P05177); test: p450-cyp1a2 (AID 410; calls by dose curve;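 also: -100% = full effect of reference inhibitor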)
Chain of Cytochrome P450 1A2 (Homo sapiens) (P05177 whole entry, looked up): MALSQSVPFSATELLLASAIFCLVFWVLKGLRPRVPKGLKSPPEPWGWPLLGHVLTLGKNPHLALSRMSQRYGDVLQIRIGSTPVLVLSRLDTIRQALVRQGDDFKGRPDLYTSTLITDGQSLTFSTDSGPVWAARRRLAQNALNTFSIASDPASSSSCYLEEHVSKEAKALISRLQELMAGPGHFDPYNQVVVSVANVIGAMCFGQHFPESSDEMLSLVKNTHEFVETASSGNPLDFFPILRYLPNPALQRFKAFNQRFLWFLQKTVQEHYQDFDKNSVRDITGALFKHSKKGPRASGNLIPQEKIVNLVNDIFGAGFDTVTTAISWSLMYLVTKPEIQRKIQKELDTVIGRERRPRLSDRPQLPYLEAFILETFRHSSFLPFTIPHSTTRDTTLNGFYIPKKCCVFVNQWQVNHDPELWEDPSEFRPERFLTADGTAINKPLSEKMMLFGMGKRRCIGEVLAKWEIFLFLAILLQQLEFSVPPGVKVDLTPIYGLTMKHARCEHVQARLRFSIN
Summary of the method: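 Human CYP1A2 (20nM) demethylated Luciferin-ME at its Km (100uM) in 100mM KPO4. After 10 min compound preincubation, NADPH regeneration ran the reaction 60 min at room temperature. Luciferin was read by luminescence, normalized to 57 uM furafylline.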

[3] = Stat Signaling Pathway (AID 446; active = well fitted curve in either direction with a large enough effect, not every such curve was filed as active;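 also: ME-180 cervical cancer cells given 40 pM IL-6 alongside compound; SIE-controlled beta-lactamase reporter measured as 460/530 nm FRET emission ratio; % is scaled to controls: 0 for no effect and ±100 for the full control effect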)
Summary of the method: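 ME-180 cells carrying a SIE-driven beta-lactamase reporter are stimulated with 40 pM IL-6 for 5 h at 37C in the presence of compound. The 460/530 nm FRET substrate ratio is read after 2.5 h at RT. Data are normalised to 300 pM IL-6 and to 125 nM JAK inhibitor controls.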

[4] = molecular target: Glucocorticoid receptor (Homo sapiens) (UniProt P04150); test: GR-GFP Redistribution (AID 450;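 active = compounds whose dose series gives a full or clear partial fitted curve of increased nuclear translocation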; also: potency is read from the fitted curve at half-maximal effect); settings: U2OS GR-GFP nuclear translocation, laser cytometry, 2 h
Chain of Glucocorticoid receptor (Homo sapiens) (P04150 whole entry, looked up, the tested form may be a part): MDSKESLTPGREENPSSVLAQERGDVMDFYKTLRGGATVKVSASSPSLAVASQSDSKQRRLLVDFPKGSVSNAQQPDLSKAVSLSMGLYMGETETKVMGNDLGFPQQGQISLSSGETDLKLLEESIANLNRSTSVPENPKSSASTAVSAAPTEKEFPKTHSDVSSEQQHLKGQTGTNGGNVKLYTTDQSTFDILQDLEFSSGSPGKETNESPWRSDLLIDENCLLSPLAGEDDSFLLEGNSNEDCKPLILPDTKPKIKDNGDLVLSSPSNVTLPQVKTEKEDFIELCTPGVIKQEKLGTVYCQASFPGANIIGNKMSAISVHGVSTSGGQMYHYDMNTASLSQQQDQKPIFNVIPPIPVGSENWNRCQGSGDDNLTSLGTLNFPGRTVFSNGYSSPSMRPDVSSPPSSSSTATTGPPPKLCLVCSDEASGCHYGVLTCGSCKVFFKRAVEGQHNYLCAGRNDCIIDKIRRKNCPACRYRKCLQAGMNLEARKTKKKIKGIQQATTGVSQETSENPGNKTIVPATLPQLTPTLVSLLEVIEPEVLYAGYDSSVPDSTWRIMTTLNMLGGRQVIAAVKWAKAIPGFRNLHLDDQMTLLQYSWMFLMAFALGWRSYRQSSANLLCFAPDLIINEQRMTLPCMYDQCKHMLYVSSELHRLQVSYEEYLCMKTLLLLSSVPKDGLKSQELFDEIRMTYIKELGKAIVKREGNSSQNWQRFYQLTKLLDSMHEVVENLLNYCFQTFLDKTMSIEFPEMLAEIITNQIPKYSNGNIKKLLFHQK

[5] = molecular target: Glucocorticoid receptor (Homo sapiens) (UniProt P04150); test: GR-EFC Redistribution (AID 451; calls by dose curve; also: potency is read from the fitted curve at half-maximal effect); settings: CHO-K1 GR-EFC translocation, beta-gal luminescence, 2 h
Summary of the method: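 CHO-K1 cells stably expressing nuclear-localized β-gal enzyme acceptor and GR fused C-terminally to the enzyme donor fragment; ligand-driven nuclear translocation restores β-gal by complementation. Compounds titrated up to 46 uM final, 2 h at 37 °C; luminescence read.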

[6] = molecular target: Mitogen-activated protein kinase 10 (Mus musculus) (UniProt Q61831); test: JNK3 AlphaScreen Assay (AID 530; active = well fitted curve in either direction with a large enough effect, not every such curve was filed as active;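 also: kinase came from lysate of stimulated human HepG2 cells; signal reports phosphorylation of biotinylated GST-cJun 1-79 at Ser73 with 10 µM ATP; % is scaled to controls: 0 for no effect and ±100 for the full control effect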)
Summary of the method: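 JNK3 came from HepG2 lysates pre-activated with IL-1beta and TNF-alpha and phosphorylated biotinylated GST-cJun (1-79) at 10 uM ATP, pH 7.6, room temperature. Compounds were titrated. AlphaScreen signal used anti-phospho-cJun (Ser73) antibody.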

[7] = molecular target: 3',5'-cyclic-AMP phosphodiesterase 4B (Homo sapiens) (UniProt Q07343); test: qHTS Assay for Inhibitors of PDE-IV (AID 607; active = well fitted activation curve with a large enough effect in the main read-out, with a control signal flat, not every such curve was filed as active; also: % of control where 0% means no effect)
Chain of 3',5'-cyclic-AMP phosphodiesterase 4B (Homo sapiens) (Q07343 whole entry, looked up): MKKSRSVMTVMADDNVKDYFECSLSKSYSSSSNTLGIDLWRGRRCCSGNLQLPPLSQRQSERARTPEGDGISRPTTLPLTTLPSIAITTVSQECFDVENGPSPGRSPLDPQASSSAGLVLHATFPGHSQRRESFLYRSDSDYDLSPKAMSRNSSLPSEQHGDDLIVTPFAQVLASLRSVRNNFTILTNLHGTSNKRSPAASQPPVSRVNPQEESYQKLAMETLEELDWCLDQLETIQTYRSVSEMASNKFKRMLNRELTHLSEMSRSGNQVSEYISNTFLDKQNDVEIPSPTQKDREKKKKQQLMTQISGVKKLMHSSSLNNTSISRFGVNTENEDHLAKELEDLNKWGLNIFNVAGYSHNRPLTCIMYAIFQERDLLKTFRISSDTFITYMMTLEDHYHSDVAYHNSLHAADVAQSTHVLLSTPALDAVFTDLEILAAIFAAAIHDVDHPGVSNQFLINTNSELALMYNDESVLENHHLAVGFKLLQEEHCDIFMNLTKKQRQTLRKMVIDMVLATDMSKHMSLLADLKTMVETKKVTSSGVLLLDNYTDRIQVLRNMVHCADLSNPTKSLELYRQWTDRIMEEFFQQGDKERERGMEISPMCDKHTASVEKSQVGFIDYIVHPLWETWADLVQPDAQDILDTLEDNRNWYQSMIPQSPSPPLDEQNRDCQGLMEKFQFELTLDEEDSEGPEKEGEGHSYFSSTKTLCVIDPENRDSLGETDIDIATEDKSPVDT
Summary of the method: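 HEK293 ACTOne cells with CNG channel (1000/well), endogenous PDE4; membrane potential dye, compounds up to 22.9 uM final. Fluorescence Ex 535/Em 590; RO 20-1724 (100 uM final) as reference.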

[8] = molecular target: Guanine nucleotide-binding protein G(i) subunit alpha-1 (Homo sapiens) (UniProt P63096); test: qHTS Assay for Inhibitors of RGS12 GoLoco Motif Activity (Green Fluorophore) (AID 879);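 also: 0% = labeled peptide with Gαi1 and full inhibition = labeled peptide alone without protein; negative values mean loss of peptide binding seen as reduced polarization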
Chain of Guanine nucleotide-binding protein G(i) subunit alpha-1 (Homo sapiens) (P63096 whole entry, looked up): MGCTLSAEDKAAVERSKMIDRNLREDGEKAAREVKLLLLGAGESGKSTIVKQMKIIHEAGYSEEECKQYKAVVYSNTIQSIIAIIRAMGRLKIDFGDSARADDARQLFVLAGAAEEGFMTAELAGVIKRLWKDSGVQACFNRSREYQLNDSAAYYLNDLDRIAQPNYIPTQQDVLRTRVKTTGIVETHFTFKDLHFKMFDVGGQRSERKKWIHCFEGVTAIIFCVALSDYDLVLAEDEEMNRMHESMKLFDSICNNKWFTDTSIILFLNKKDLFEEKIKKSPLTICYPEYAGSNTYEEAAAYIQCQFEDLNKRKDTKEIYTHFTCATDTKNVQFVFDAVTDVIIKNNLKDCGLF
Summary of the method: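 Fluorescence polarization assay: 50 nM Gαi1 with 10 nM FITC-labeled RGS12 GoLoco peptide in 10 mM Tris pH 7.5, 150 mM NaCl, 0.1 mM GDP, 0.05% NP40, 10 min at room temperature with compound.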

[9] = qHTS Assay for Identification of Small Molecule Agonists for Hypoxia Response Element Signaling Pathway (AID 914; active = well fitted activation curve with a large enough effect in the signal ratio, with a control signal flat, not every such curve was filed as active; the % refers to the signal ratio; also: % of control where 0% means no effect); settings: ME-180 (cervical carcinoma) HRE-bla reporter, beta-lactamase ratio, CoCl2, 17 h; activation: hits give high values
Summary of the method: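 HRE-bla ME-180 cells with beta-lactamase reporter under hypoxia response element, compounds with EC50 CoCl2 for 17 hours at 37 C. CCF4 substrate, 460nm/530nm emission ratio gave %Activity; AC50 from titration series.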

[10] = qHTS Assay for Identification of Small Molecule Agonists for Thrombopoietin (TPO) Signaling Pathway (AID 917); also: % is scaled to controls: 0 for no effect and ±100 for the full control effect
Summary of the method: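 Murine Ba/F3 cells expressing human TPO receptor and GPIIb-promoter luciferase, IL-3-starved overnight, given compound plus TPO at 26 pM (EC50). After 24 h at 37 C, 5% CO2, luminescence read.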

[11] = molecular target: Muscarinic acetylcholine receptor M1 (Rattus norvegicus) (UniProt P08482); test: qHTS Assay for Antagonists of Acetylcholine Muscarinic M1 Receptor: Measurement of IP-One Response (AID 944); also: nearly all actives have a fitted effect of over 75% in size
Chain of Muscarinic acetylcholine receptor M1 (Rattus norvegicus) (P08482 whole entry, looked up): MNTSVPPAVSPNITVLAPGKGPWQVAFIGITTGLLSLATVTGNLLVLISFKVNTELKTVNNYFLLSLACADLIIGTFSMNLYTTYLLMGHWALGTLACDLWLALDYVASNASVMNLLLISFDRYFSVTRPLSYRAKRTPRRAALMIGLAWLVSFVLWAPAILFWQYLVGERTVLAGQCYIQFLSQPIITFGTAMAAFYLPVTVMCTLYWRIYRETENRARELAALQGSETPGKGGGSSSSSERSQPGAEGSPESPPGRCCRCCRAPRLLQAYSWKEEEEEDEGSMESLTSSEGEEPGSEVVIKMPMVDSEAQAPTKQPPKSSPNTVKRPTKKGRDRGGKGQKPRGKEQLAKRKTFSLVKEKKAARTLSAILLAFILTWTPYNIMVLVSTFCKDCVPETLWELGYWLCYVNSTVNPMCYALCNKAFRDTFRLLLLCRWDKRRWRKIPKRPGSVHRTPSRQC
Summary of the method: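 CHO cells expressing rat M1 receptor, recovered overnight, were pre-incubated 10 min with compound, then stimulated 30 min with carbachol at EC80 (200 nM) in LiCl-containing buffer, pH 7.4. IP1 accumulation was read by HTRF (620/665 nm).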

[12] = molecular target: Pyruvate kinase (Leishmania mexicana) (UniProt Q27686); test: qHTS Validation Assay for Inhibitors of Leishmania Mexicana Pyruvate Kinase (AID 945);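 also: 0% = DMSO only neutral control wells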
Chain of Pyruvate kinase (Leishmania mexicana) (Q27686 2-499 E452W): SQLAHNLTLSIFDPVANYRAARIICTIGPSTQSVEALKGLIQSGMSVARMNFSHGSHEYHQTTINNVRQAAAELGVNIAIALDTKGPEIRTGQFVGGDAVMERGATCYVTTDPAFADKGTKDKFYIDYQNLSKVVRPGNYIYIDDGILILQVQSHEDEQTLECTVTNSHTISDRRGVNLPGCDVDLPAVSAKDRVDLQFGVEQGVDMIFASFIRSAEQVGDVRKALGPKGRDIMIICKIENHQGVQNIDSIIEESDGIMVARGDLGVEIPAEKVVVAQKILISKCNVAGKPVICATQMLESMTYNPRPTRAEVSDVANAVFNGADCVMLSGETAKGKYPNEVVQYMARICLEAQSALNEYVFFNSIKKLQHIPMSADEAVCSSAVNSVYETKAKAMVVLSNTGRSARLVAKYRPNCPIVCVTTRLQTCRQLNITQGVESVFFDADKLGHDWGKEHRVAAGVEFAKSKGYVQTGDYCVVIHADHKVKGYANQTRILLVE
Summary of the method: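 Eight-point qHTS titrations in triplicate, data normalized to DMSO neutral control. Reaction: 0.2 nM LmPYK E451W mutant, 0.5 mM PEP, 0.1 mM ADP, 7 mM MgCl2, pH 7.2, one hour at room temperature; luminescent ATP detection.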

[13] = molecular target: Pyruvate kinase PKM (Homo sapiens) (UniProt P14618); test: qHTS Assay for Activators of Human Muscle Pyruvate Kinase (AID 954; active = well fitted curve in the direction sought with a large enough effect, not every such curve was filed as active;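 also: 0% = uninhibited enzyme and -100% = no enzyme or full thiadiazolimine inhibition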)
Chain of Pyruvate kinase PKM (Homo sapiens) (P14618 whole entry, looked up): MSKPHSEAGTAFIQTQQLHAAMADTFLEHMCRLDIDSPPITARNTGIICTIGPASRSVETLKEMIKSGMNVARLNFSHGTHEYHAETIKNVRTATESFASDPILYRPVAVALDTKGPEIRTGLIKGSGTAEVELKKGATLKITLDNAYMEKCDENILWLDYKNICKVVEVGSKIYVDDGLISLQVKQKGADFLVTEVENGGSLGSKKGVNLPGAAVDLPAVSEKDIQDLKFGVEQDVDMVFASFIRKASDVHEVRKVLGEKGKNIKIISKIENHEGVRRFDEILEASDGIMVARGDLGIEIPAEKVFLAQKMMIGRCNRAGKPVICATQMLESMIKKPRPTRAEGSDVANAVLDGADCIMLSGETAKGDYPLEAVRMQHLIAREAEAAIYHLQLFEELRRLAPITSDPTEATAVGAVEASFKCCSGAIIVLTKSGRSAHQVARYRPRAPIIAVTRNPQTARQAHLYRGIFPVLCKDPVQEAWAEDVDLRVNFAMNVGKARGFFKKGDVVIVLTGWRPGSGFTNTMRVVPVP
Summary of the method: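 Purified human PKM2 (0.1 nM) with 0.5 mM PEP (Km) and 0.1 mM ADP in 50 mM imidazole pH 7.2, KCl, MgCl2, 1 h at room temperature; ATP formed read by coupled luciferase luminescence. Normalized to no-enzyme/110 uM thiadiazolimine inhibition; 0.3 nM enzyme column for activation.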

[14] = molecular target: Alpha-galactosidase A (Homo sapiens) (UniProt P06280); test: Counterscreen for Glucocerebrosidase Inhibitors: qHTS Assay for Human alpha-Galactosidase at pH 4.5 (AID 992); also: 0% is about no effect
Chain of Alpha-galactosidase A (Homo sapiens) (P06280 whole entry, looked up): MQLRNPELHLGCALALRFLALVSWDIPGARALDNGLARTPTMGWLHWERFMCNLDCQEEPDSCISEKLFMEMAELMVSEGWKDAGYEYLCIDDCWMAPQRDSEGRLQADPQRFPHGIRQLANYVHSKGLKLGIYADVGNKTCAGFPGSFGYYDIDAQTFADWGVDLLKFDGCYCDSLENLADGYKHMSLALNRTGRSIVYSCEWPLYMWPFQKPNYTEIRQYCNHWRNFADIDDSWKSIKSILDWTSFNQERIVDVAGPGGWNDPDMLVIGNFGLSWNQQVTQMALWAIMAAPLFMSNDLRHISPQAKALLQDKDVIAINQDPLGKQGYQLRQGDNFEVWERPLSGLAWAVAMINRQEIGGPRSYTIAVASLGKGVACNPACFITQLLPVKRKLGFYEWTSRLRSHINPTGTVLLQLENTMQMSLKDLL
Summary of the method: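 Human enzyme (2 nM) with 80 uM 4-methylumbelliferyl alpha-D-galactopyranoside in 50 mM citric acid, 0.005% Tween-20, pH 4.5, 20 min at room temperature. Compounds 0.7 nM–77 uM; fluorescence Ex 365/Em 440 after pH 10 stop; AC50 from Hill fits.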

[15] = molecular target: alpha-glucosidase (Oryza sativa, rice) (UniProt Q653V4); test: Counterscreen for Glucocerebrosidase Inhibitors: qHTS Assay for Rice alpha-Glucosidase at pH 5.0 (AID 997);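 also: 0% = full activity with enzyme and -100% = basal without enzyme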
Summary of the method: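 Rice alpha-glucosidase (4 nM final) with 400 uM 4-methylumbelliferyl-alpha-D-glucopyranoside in citrate buffer pH 5.0, 20 min at room temperature, stopped at pH 10; fluorescence 365/440 nm, compounds 0.7 nM–77 uM, AC50 from Hill fits.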

[16] = molecular target: DNA repair nuclease/redox regulator APEX1 (Homo sapiens) (UniProt P27695); test: qHTS Validation Assay for Inhibitors of the Human Apurinic/apyrimidinic Endonuclease 1 (APE1) (AID 1705)
Chain of DNA repair nuclease/redox regulator APEX1 (Homo sapiens) (P27695 whole entry, looked up): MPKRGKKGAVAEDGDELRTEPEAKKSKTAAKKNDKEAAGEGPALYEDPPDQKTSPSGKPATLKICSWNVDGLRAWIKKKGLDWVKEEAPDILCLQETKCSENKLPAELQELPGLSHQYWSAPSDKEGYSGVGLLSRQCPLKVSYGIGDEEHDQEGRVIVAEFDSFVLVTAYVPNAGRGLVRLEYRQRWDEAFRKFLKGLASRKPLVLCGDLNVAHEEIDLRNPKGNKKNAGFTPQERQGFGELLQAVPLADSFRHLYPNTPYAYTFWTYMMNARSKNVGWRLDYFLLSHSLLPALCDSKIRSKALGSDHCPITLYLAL
Summary of the method: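 Fluorogenic double-stranded THF abasic-site substrate (5'-TAMRA/3'-BHQ-2), 50 nM final. Enzyme preincubated with compound 15 min at room temperature, then substrate added. Kinetic fluorescence (ex 525/em 598 nm) read three times at 60 s intervals; activity taken as third-minus-first read difference.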

[17] = Counterscreen for APE1 Inhibitors: Fluorescent Dye Displacement Validation Assay (AID 1707);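 also: plate controls were ThO with dsDNA and no compound for no effect and ThO without dsDNA for full effect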
Summary of the method: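 Thiazole Orange (250 nM) bound to 50 nM TAMRA-labelled dsDNA with tetrahydrofuran abasic site; displacement by DNA-binding compounds lowers fluorescence. Buffer 50 mM Tris-HCl pH 7.5, 50 mM NaCl, 2 mM MgCl2, 0.01% Tween-20; endpoint read at 480/540 nm.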

[18] = qHTS for differential inhibitors of proliferation of Plasmodium falciparum line 7G8 (AID 1815);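 also: parasite growth measured after three days of incubation; plate controls were vehicle wells for no effect and reference inhibitor wells for full effect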

O=S(=O)(O)C1CCNCC1
inactive: activity change, negative = inhibition [1] 5.14% [at 38 µM] | Potency [2] | outcome [3] | Potency [4] > 46 µM | Potency [5] > 46 µM | Potency [6] | Potency [7] | Potency [8] | activation [9] 1.41% | outcome [10] | Potency [11] | outcome [12] | outcome [13] | outcome [14] | outcome [15] | Potency [16] | outcome [17] | Potency [18]
